SARS PLpro yeast-1 = SARS-CoV PLP inhibition in yeast; S. cerevisiae expressing SARS-CoV PLpro, growth rescue; actives 0.19% (n = 330,000); AID 485353; Potency, µM (doses to about 32.9 µM), without a hit: top-dose activity, positive = growth rescue, actives largely listed as activators; calls by dose curve; further: potency means the concentration at half of the fitted maximal effect; 0% is about no effect; nearly all actives have a fitted effect of over 55% in size
Tb PYK inh = blocks Trypanosoma brucei pyruvate kinase. Q57TT1. TbPYK enzyme, Kinase-Glo Plus ATP luminescence, 45 min. Potency, µM (top dose mostly 76.8 µM), inactives show at the top dose activity, negative = inhibition, usual class: inhibitors. actives 0.12% (n = 410,000); further: potency means the concentration at half of the fitted maximal effect; on the % scale 0 is the no-effect control and ±100 the full control effect; nearly all actives have a fitted effect of over 50% in size
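Screened from lowest to highest concentration, compounds were pinned into TbPYK/substrate mixtures, and ADP (130 uM final) was added. Plates sat at room temperature for 45 min prior to Kinase-Glo Plus detection by luminescence.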
AmpC no deterg = AmpC beta-lactamase inhibition without detergent; AmpC nitrocefin hydrolysis, absorbance 480 nm, 0.0001% Triton; actives 0.52% (n = 330,000); Potency, µM (series often up to 57.1 µM), for inactives: top-dose activity change, negative = inhibition, hits mostly inhibitors;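 further: potency means the concentration at half of the fitted maximal effect; plate controls were no compound for no effect and no enzyme for full effect; nearly all actives have a fitted effect of over 20% in size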
Target sequence (P00811 whole entry, looked up): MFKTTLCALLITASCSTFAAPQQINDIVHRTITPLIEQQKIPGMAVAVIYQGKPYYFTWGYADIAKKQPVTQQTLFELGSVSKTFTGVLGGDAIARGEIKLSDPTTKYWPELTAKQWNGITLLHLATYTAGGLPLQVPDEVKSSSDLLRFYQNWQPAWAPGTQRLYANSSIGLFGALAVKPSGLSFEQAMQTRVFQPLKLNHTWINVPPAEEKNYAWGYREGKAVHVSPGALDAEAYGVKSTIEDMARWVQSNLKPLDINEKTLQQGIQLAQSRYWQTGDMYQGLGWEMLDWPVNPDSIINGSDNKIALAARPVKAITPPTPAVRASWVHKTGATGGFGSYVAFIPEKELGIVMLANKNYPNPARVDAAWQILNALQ
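AmpC (5.3 nM in the dispensed reagent) in 20 mM phosphate pH 7.0 with 0.01% (detergent screen) or 0.0001% Triton X-100 was preincubated with compounds for 15 min at room temperature. Nitrocefin was then added from an 800 uM solution, and hydrolysis was followed at 480 nm.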
RE007 growth inh = less growth of the S. pombe RE007 Vpr strain | actives 0.21% (n = 360,000) | Potency, µM (titrated, usually from 92.2 µM), without a hit: at the highest dose activity change, negative = less growth, actives largely listed as inhibitors | AID 651644 | S. pombe RE007 Vpr strain, BacTiter-Glo ATP luminescence, 24 h; active means well fitted falling curve with a large enough effect; inconclusive means small, poorly fitted or top-dose-only effect; inactive means no such curve, though single readings can be large or run the other way; further: potency means the concentration at half of the fitted maximal effect; on the % scale 0 is the no-effect control and ±100 the full control effect; nearly all actives have a fitted effect of over 50% in size
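Fission yeast strain RE007, carrying one chromosomally integrated HIV-1 vpr copy, was seeded at OD 0.01 in PMG+AL medium with 23 nL pinned compound. After 24 h at 30 °C and 99% humidity, viability was read by BacTiter-Glo luminescence.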
Sm TGR block = inhibitors of Schistosoma mansoni thioredoxin glutathione reductase; Q962Y6; purified TGR, DTNB reduction, TNB absorbance 405 nm; Potency, µM (series often up to 114 µM), without a hit: at the top dose activity change, negative = inhibition, most hits filed as inhibitors; actives 3% (n = 360,000); further: potency means the concentration at half of the fitted maximal effect; on the % scale 0 is the no-effect control and ±100 the full control effect; nearly all actives have a fitted effect of over 60% in size
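First, TGR (20 nM dispensed) and NADPH were mixed with compound. Second, a 15 min room-temperature incubation followed. Third, further NADPH and then DTNB were added to start the reaction. Finally, TNB absorbance was monitored kinetically.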
AmpC detergent = blocks E. coli AmpC beta-lactamase in detergent assay; P00811; AmpC hydrolysis of nitrocefin, absorbance 480 nm, 0.01% Triton; Potency, µM (titrated, usually from 114 µM), for the others: at the highest dose activity change, negative = inhibition, actives largely listed as inhibitors; actives 0.041% (n = 370,000);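 further: potency means the concentration at half of the fitted maximal effect; 0% = no-compound wells and -100% = no-enzyme wells; nearly all actives have a fitted effect of over 25% in size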
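20 mM phosphate pH 7.0 + 0.01% (detergent screen) or 0.0001% Triton X-100; 5.3 nM AmpC reagent; cpd preinc 15 min RT; nitrocefin (800 uM stock) to start; A480 q20 s × 4 min; Activity was normalised to no-enzyme and no-compound control wells.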
SARS PLpro yeast-2 = Rescues yeast growth by inhibiting SARS-CoV PLpro | actives 19% (n = 1,000) | shares compounds with SARS PLpro yeast-1 | calls only | yeast expressing SARS-CoV PLpro, growth phenotype rescue | AID 652038; call rule not given here
Numbers without * were called inactive; i = inactive; ? = inconclusive; · = no result given; + = active, no number; [ ] = dose if it differs, or a comment. This is a sample that favours compounds with a hit; in the whole collection about 3.3% have one here. Unless noted, the call rests on the fitted dose curve; in most records, active means well fitted curve in the direction sought with a large enough effect; inconclusive means small, poorly fitted or top-dose-only effect, or another doubt; inactive means no such curve, though single readings can be large; an effect the other way counts as inactive or inconclusive.

SMILES	SARS PLpro yeast-1	Tb PYK inh	AmpC no deterg	RE007 growth inh	Sm TGR block	AmpC detergent	SARS PLpro yeast-2
CCN(CC)CCNC(=O)c1ccc(-c2nc(CN3CCc4ccccc43)c(C)o2)cc1	·	-4%	·	·	5%	20%	·
COc1ccc(NC(=O)CCn2cnnn2)cc1	·	-9%	·	·	6%	9%	·
Cc1cc(S(=O)(=O)Nc2ccc3oc4c(c3c2)CCCC4)ccc1Cl	·	-5%	·	·	-2%	16%	·
Cc1ccc2c(CN3CCN(Cc4ccccc4)CC3)cc(=O)oc2c1C	1%	-2%	118%	-20%	-22%	-6%	·
CC(=O)Nc1ccc(-c2csc(NCc3ccco3)n2)cc1	?	-8%	-27%	1%	-22%	-1%	i
Cc1c(C(=O)Nc2cccc(Cl)c2)oc2ccc(S(=O)(=O)N(C)C3CCCCC3)cc12	·	-3%	·	·	3%	-1%	·
COc1cccc(C(CNC(=O)C2CCN(C(=O)Nc3ccccc3)CC2)N(C)C)c1 (stereo not drawn)	?	2%	4%	3%	?	10%	i
COc1ccc(C(=O)NC(=S)NNC(=O)c2cnccn2)cc1OC	4µM*	-16%	-25%	4%	-15%	-1%	?
Cc1nnc2n(-c3ccccc3)c(=O)c3c4c(sc3n12)COC(C)(C)C4	?	2%	-1%	8%	0%	-9%	i
CC(C)OC(=O)c1cc2ccccc2oc1=O	?	-13%	-6%	-7%	4%	-9%	i
O=C(Cn1nc2c(cc1=O)CCCC2)NCc1ccccc1	·	0%	·	·	8%	5%	·
COc1cccc(-c2nc(S(=O)(=O)c3ccc(C)cc3)c(N3CCCCC3)o2)c1	·	3%	·	·	0%	8%	·
COc1cc2[nH]c3c(=O)n(CCN4CCCCC4)cnc3c2cc1OC	?	1%	-31%	-12%	0%	-19%	i
CC1CCCC(C)N1NC(=S)Nc1ccc(OC(F)F)cc1 (stereo not drawn)	?	-13%	-27%	-10%	-24%	?	+
O=C(N/N=C/c1c(O)n(CCc2ccccc2)c(=O)[nH]c1=O)c1ccccc1O	2.2µM*	0%	-57%	-13%	-36%	1%	?
CN(C(=O)c1ccccc1-c1ncc[nH]1)C1CCCN(Cc2ccccc2F)C1 (stereo not drawn)	16µM*	0%	-5%	6%	2%	5%	i
CCOC(=O)c1c(NC(=O)c2cc3nc(-c4ccccc4)cc(C(F)(F)F)n3n2)sc2c1CCC(C)C2 (stereo not drawn)	·	3%	·	·	1%	1%	·
Cc1cc(=O)[nH]c(N/N=C/c2c(O)n(-c3ccccc3)c(=O)c3ccccc23)n1	?	6%	-22%	·	-4%	?	i
CCN1CCc2c(sc(NC(=O)Cc3ccccc3)c2C(N)=O)C1	-1%	7%	4%	2%	-11%	?	·
Cc1ccc(S(=O)(=O)N2CC(O)CC2C(=O)OCc2nc3sc(C)c(C)c3c(=O)[nH]2)cc1 (stereo not drawn)	?	5%	10%	15%	-19%	-5%	i
CCCCCCC(=O)Nc1nc(C)c(-c2csc(Nc3cc(OC)ccc3OC)n2)s1	?	-14%	-40%	4%	5%	0%	i
Cc1nc(N2CCN(C(=O)c3ccco3)CC2)c(C#N)c2c1CCCC2	-9%	-4%	12%	0%	-12%	-5%	·
Cc1ccc(NC(=O)/C=C\C(=O)N(c2ccc(C(C)C)cc2)C(C(=O)NCc2ccco2)c2ccc(Cl)cc2)cc1 (stereo not drawn)	·	-3%	·	·	?	-2%	·
COc1ccc(Cn2c(O)c(/C=N/NC(=O)c3ccccc3)c(=O)[nH]c2=O)cc1	10µM*	7%	-25%	25%	?	?	i
Cc1cc(=O)[nH]c(N/N=C/c2ccccn2)n1	?	7%	-3%	-6%	-2%	-7%	i
SMILES	SARS PLpro yeast-1	Tb PYK inh	AmpC no deterg	RE007 growth inh	Sm TGR block	AmpC detergent	SARS PLpro yeast-2
CCc1nnc(NC(=O)c2ccc(S(=O)(=O)N(CC(C)C)CC(C)C)cc2)o1	?	-5%	-6%	-2%	-10%	-1%	+
Cc1ccccc1OCCn1c(=N)n(C(C)C)c2ccccc21	·	2%	·	·	-6%	1%	·
COc1ccccc1N1CCN(C(=O)Cn2ncc3ccsc3c2=O)CC1	·	-14%	·	·	13%	3%	·
Cc1ccc2nc(NC(=O)CSc3nccn3Cc3ccc(F)cc3)sc2c1	·	0%	·	·	7%	21%	·
O=C(Cc1nc2ccccc2[nH]1)c1cccc([N+](=O)[O-])c1	-2%	-1%	-36%	-2%	-18%	4%	·
O=C(NC(c1ccc(Cl)cc1)c1cc(Cl)c2cccnc2c1O)c1cccnc1 (stereo not drawn)	2.5µM*	-6%	-1%	5%	-11%	-3%	i
Cc1ccc2c(c1)c(=O)c(Br)c(C)n2Cc1ccccc1	?	-3%	23%	-29%	2%	-4%	i
CC(=NC(C)C)C1=C(O)CCC1=O	?	-4%	-7%	13%	-4%	-10%	i
CCN(CC)CCCNc1ncnc2c1cnn2-c1ccc(C)c(C)c1	·	-4%	·	·	12%	7%	·
CC(=O)c1ccc(NC(=O)Cn2cc3c(n2)CCCC3)cc1	·	0%	·	·	-5%	6%	·
Cc1ccc(NC(=O)Cn2cccc2)c(Br)c1	2.5µM*	4%	-15%	-6%	?	-8%	i
CC1=C(C(=O)OCc2ccccc2)C(/C=C/c2ccccc2)NC(=S)N1 (stereo not drawn)	·	-8%	-34%	0%	1%	?	+
CCOC(=O)N1CCN(CC(O)COCc2ccccc2)CC1 (stereo not drawn)	?	-3%	-4%	25%	5%	-17%	i
CCc1cccc(NC(=O)CCS(=O)(=O)c2ccc3nc(C)sc3c2)c1	·	-3%	·	·	-2%	-12%	·
CC(=N)c1c(O)c2ccccc2oc1=O	-1%	8%	0%	-15%	12%	3%	·
CCOC(=O)c1ccc(NC(=O)CSc2nccn2Cc2ccc(OC)cc2)cc1	·	-2%	·	·	1%	6%	·
